This is a sample that favours compounds with a hit; in the whole collection about 28% have one here.
Mac1 fbg inh: inhibitors of CD11b/CD18 adhesion to fibrinogen, primary screen, K562 cells, luminescence; Integrin beta-2 (Homo sapiens) + Integrin alpha-M (Homo sapiens), P05107+P11215; ATPlite luminescence; Mn2+ added to activate the integrin; inhibition, % at 10 µM; 0.54% of 93,000 active; AID 1497, 2009;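 active = primary inhibition of 50% or more at 10 µM, then 40% or more on retest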
Target sequence (P05107 whole entry, looked up, other chains not shown): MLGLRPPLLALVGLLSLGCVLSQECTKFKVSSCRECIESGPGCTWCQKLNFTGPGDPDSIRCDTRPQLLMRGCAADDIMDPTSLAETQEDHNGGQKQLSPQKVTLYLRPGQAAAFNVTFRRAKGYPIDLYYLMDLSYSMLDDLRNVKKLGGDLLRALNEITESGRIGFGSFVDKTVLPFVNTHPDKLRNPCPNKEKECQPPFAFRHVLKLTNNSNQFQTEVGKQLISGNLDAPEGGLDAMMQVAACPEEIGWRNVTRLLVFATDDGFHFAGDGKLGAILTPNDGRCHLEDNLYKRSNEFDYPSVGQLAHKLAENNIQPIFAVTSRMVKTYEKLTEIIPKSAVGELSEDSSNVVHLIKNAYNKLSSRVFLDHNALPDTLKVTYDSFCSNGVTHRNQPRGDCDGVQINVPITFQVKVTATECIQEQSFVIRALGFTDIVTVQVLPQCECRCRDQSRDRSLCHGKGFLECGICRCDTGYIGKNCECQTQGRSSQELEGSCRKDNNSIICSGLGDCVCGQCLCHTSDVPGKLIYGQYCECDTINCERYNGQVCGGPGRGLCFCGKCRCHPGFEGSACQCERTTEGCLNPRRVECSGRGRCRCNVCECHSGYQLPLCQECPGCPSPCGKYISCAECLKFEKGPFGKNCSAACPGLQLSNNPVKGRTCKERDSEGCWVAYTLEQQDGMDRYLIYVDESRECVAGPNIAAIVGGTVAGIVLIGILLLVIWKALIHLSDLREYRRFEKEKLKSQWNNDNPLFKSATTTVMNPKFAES
CYP2C9 inhib: blockers of cytochrome P450 2C9 activity – biochemical, luminescence, ADME assay, primary screen | CYP2C9 Supersomes, luciferin-H conversion | 20% of 96,000 active | P11712 | AID 777, 2007 | inhibition, % at 5 µM;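 active = blocking of liver enzyme CYP2C9 beyond about 50% at 5 µM, limit read from the data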
CYP2C19 inh: blockers of cytochrome P450 2C19 activity – biochemical, luminescence, ADME assay, primary screen; P33261; inhibition, % at 5 µM; 21% of 96,000 active; AID 778, 2007; CYP2C19 Supersomes, luciferin-H EGE luminescence, 30 min;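 active = CYP2C19 inhibition above a set limit at 5 µM in the primary screen, cut at about 50% in these data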;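 note: plate controls were negative control wells for no effect and 2.5 mM tranylcypromine positive control for full effect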
CYP2C19 activ: human CYP2C19 activators, primary screen, biochemical, luminescence; Cytochrome P450 2C19 (Homo sapiens), P33261; recombinant CYP2C19, luciferin-H EGE luminescence; stronger effect = higher value; 0 = fully inhibited enzyme, 1 = untreated enzyme; activation factor at 5 µM; 96,000 tested, under 10 active;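 active = activation factor of at least 2 at 5 µM in the primary screen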;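 note: 0 = wells with 2.5 mM tranylcypromine and 1 = vehicle-only wells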
Mac1 fbg enh: enhancers of CD11b/CD18 adhesion to fibrinogen, primary screen, K562 cells, luminescence. activation, % at 10 µM. AID 1499, 2009. ATPlite luminescence. 0.07% of 93,000 active. Integrin beta-2 (Homo sapiens) + Integrin alpha-M (Homo sapiens), P05107+P11215;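 active = 10 µM primary screen giving 50% or more activity, confirmed by 40% or more on retest at that dose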
CYP2C9 activ: human CYP2C9 activators, primary screen, biochemical, luminescence. 1.4% of 96,000 active. recombinant CYP2C9, luciferin-H conversion; stronger effect = higher value; factor 1 = untreated enzyme, 0 = blocked. Cytochrome P450 2C9 (Homo sapiens), P11712. AID 1024, 2008. activation factor at 5 µM;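 active = activation factor of 2 or more for CYP2C9 at a 5 µM dose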;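 note: 0 = sulfaphenazole-blocked wells and 1 = vehicle-only wells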
* marks the source's active call; other numbers are inactive results.

What do the screens show for `CCOc1ccc(CCNS(=O)(=O)c2cccc3nsnc23)cc1OCC`?
Mac1 fbg inh: -20; CYP2C9 inhib: 57*; CYP2C19 inh: 86*; CYP2C19 activ: 0.1; Mac1 fbg enh: 2; CYP2C9 activ: 0.4

Results for COC(=O)c1c(C)cc(C)n2c1nc1ccccc12 ?
Mac1 fbg inh: -5; CYP2C9 inhib: 2; CYP2C19 inh: -1; CYP2C19 activ: 1; Mac1 fbg enh: -1; CYP2C9 activ: 1

Results for FC(F)(F)c1ccc(Cl)c(NC(=S)NC2CC2)c1 ?
Mac1 fbg inh: 38; Mac1 fbg enh: -3

What do the screens show for `CCCC(c1nnnn1CC1CCCO1)N1CCN(c2cc(Cl)ccc2C)CC1` (stereo not drawn)?
Mac1 fbg inh: -15; CYP2C9 inhib: 89*; CYP2C19 inh: 96*; CYP2C19 activ: 0; Mac1 fbg enh: -1; CYP2C9 activ: 0.1

How did FC(F)(F)c1cccc(NC(=S)NCc2ccccc2)c1 do in these assays?
Mac1 fbg inh: -1; CYP2C9 inhib: -88; CYP2C19 inh: 63*; CYP2C19 activ: 0.4; Mac1 fbg enh: -9; CYP2C9 activ: 1.9

What do the screens show for `Cc1nc(CCN2C(=O)c3ccccc3C2=O)n[nH]1`?
Mac1 fbg inh: -2; CYP2C9 inhib: 6; CYP2C19 inh: -1; CYP2C19 activ: 1; Mac1 fbg enh: -8; CYP2C9 activ: 0.9

What do the screens show for `COc1ccccc1-c1cn[nH]c(=S)n1`?
Mac1 fbg inh: 1; CYP2C9 inhib: 2; CYP2C19 inh: 4; CYP2C19 activ: 1; Mac1 fbg enh: 9; CYP2C9 activ: 1

How did CCOCCCNC(=O)c1ccc(CS(=O)(=O)Cc2ccccc2F)o1 do in these assays?
Mac1 fbg inh: -2; CYP2C9 inhib: 0; CYP2C19 inh: 12; CYP2C19 activ: 0.9; Mac1 fbg enh: -7; CYP2C9 activ: 1

How did COc1cccc(NC(=O)Cc2cn(C)c3ccccc23)c1 do in these assays?
Mac1 fbg inh: -2; CYP2C9 inhib: -281; CYP2C19 inh: 33; CYP2C19 activ: 0.7; Mac1 fbg enh: -2; CYP2C9 activ: 3.8*

How did Cc1cc(Cl)cc(Cl)c1OCCOc1cccc2cccnc12 do in these assays?
Mac1 fbg inh: 2; CYP2C9 inhib: -85; CYP2C19 inh: 40; CYP2C19 activ: 0.6; Mac1 fbg enh: 0; CYP2C9 activ: 1.9

How did COc1ccc(NC(=O)C2CCCN(S(=O)(=O)c3cccnc3)C2)c(OC)c1 (stereo not drawn) do in these assays?
Mac1 fbg inh: -6; CYP2C9 inhib: 15; CYP2C19 inh: 59*; CYP2C19 activ: 0.4; Mac1 fbg enh: 2; CYP2C9 activ: 0.8

How did CCOC(=O)c1csc(NC(=O)CSc2nnnn2-c2ccc(OCC)cc2)n1 do in these assays?
Mac1 fbg inh: -4; CYP2C9 inhib: -14; CYP2C19 inh: -4; CYP2C19 activ: 1; Mac1 fbg enh: -3; CYP2C9 activ: 1.1

Results for S=c1[nH]nc(CSc2nc3ccccc3s2)n1C1CCCCC1 ?
Mac1 fbg inh: 12; CYP2C9 inhib: 40; CYP2C19 inh: 38; CYP2C19 activ: 0.6; Mac1 fbg enh: -2; CYP2C9 activ: 0.6

Results for CC/C(=N\NC(=O)c1csc(C)c1C)c1cccs1 ?
CYP2C9 inhib: 14; CYP2C19 inh: 75*; CYP2C19 activ: 0.3; CYP2C9 activ: 0.9

Results for CCn1ncc2c(OCc3ccc(C#N)cc3)cc(C)nc21 ?
Mac1 fbg inh: 26; CYP2C9 inhib: 63*; CYP2C19 inh: 64*; CYP2C19 activ: 0.4; Mac1 fbg enh: -3; CYP2C9 activ: 0.4

High-throughput results deposited in PubChem by Sanford-Burnham Center for Chemical Genomics.
